Results from PubChem BioAssay (Tox21).
A number with no mark means an inactive call. Records with an inconclusive call do not appear. A call without a number means that no potency is given here. The source made the active and inactive calls. Unless noted, calls come from the whole dose curve; as a rule, active = well fitted curve in the direction sought with a large enough effect in the repeat runs; inconclusive = weak or mixed curves; inactive = no such curve, though single readings can be large; an effect the other way counts as inactive or inconclusive.

How the values were obtained:
[1] = qHTS assay to identify small molecule agonists of the estrogen receptor alpha (ER-alpha) signaling pathway in the presence of an antagonist - cell viability counter screen (AID 1259386);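 note: series mostly up to about 92 µM; cells exposed to compounds for 22 h at 37 °C before the viability read; nearly all actives have a fitted effect of over 30% in size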
Outline: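 VM7Luc4E2 cells (endogenous full-length ER-alpha, 4×ERE-luciferase) were held 5 days in phenol red-free medium with 10% charcoal-stripped FBS, plated, then given 10.0nM ICI-182,780 and compounds at 15 concentrations for 22hr at 37C; viability read by CellTiter-Fluor fluorescence.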

[2] = molecular target: Progesterone receptor (Homo sapiens) (UniProt P06401); assay: qHTS assay to identify small molecule agonists of the progesterone receptor (PR) signaling pathway (AID 1346784; calls by dose curve; note: nearly all actives have a fitted effect of over 30% in size)
Outline: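 Reporter assay, GripTite PR-UAS-bla HEK 293T cells: 16 hr exposure to DMSO-dissolved compounds at 37C, 5% CO2, in steroid-depleted (2% charcoal-stripped FBS) medium; beta-lactamase measured by FRET fluorescence.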

[3] = molecular target: Progesterone receptor (Homo sapiens) (UniProt P06401); assay: qHTS assay to identify small molecule antagonists of the progesterone receptor (PR) signaling pathway (AID 1346795; active = well fitted inhibition curve with a large enough effect in the signal ratio in the repeat runs, not every such curve was filed as active; the % refers to the signal ratio; note: potency is the fitted concentration of half-maximal effect)
Outline: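 Stimulus R5020 at 1 nM final; cells HEK293T PR-UAS-bla; medium with 2% charcoal-stripped FBS; compound exposure 16 hr at 37C, 5% CO2; detection by FRET beta-lactamase substrate, 2 hr, room temperature.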

[4] = qHTS assay to identify small molecule antagonists of the progesterone receptor (PR) signaling pathway - cell viability counter screen (AID 1346798); note: nearly all actives have a fitted effect of over 50% in size; note: potency is the fitted concentration of half-maximal effect
Outline: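 In the same plates used for the beta-lactamase readout, cell viability of compound- and R5020-treated PR-UAS-bla HEK293T cells (16 hr, 37C) was assessed by CellTiter-Glo luminescence.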

[5] = qHTS assay to identify small molecule agonists of the progesterone receptor (PR) signaling pathway - cell viability counter screen (AID 1346799; calls by dose curve; note: nearly all actives have a fitted effect of over 45% in size; note: potency is the fitted concentration of half-maximal effect)
Outline: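 Multiplexed viability read: CellTiter-Glo luminescence, 30 min RT, following LiveBLAzer FRET measurement on PR-UAS-bla HEK293T cells exposed to compounds 16 hr.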

[6] = qHTS assay to identify small molecule agonists of the TGF-beta/Smad signaling pathway - cell viability counter screen (AID 1346829); note: top concentration of the series differs between compounds; nearly all actives have a fitted effect of over 45% in size
Outline: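 HEK 293T SBE-bla line, 5 hr compound exposure at 37 C, multiplexed CellTiter-Glo viability read by luminescence.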

[7] = qHTS assay to identify small molecule agonists of the TGF-beta/Smad signaling pathway (AID 1346859; active = well fitted activation curve with a large enough effect in the signal ratio in the repeat runs, not every such curve was filed as active; the % refers to the signal ratio; note: series mostly up to about 77 µM)
Outline: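 Screening used HEK 293T SBE-bla cells at 4,000/well. Test agents: 5 hr, 37 C. Detection: FRET substrate, 2 hr RT, then excitation 405 nm with emissions at 460 and 530 nm.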

[8] = Caspase-3/7 induction in HepG2 cells by small molecules, qHTS assay (AID 1346978); note: nearly all actives have a fitted effect of over 15% in size
Outline: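 Wild-type HepG2 cells, 2,000/well, settled 5 hr at 37 C and 5% CO2, then compound-treated for 17 hr; caspase-3/7 activity read by luminescent Caspase-Glo 3/7 after 30 min at room temperature.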

[9] = Caspase-3/7 induction in CHO-K1 cells by small molecules, qHTS assay (AID 1346980); note: nearly all actives have a fitted effect of over 15% in size
Outline: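 Wild-type CHO-K1 cells exposed to compounds for 17hr at 37 C, 5% CO2. Caspase-3/7 activity then measured by Caspase-Glo 3/7 luminescence after 30min at room temperature.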

[10] = Caspase-3/7 induction in HepG2 cells by small molecules, qHTS cell viability counter screen (AID 1346981); note: series mostly up to about 92 µM; nearly all actives have a fitted effect of over 30% in size
Outline: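 Wild-type HepG2 cells (2,000/well) were allowed to settle for 5 hr at 37 C, 5% CO2, then dosed with compounds in DMSO by pin transfer. After 16 hr at 37 C, CellTiter-Fluor was added and fluorescence read 1 hr later.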

[11] = molecular target: Nuclear receptor subfamily 1 group I member 2 (Homo sapiens) (UniProt O75469); assay: Human pregnane X receptor (PXR) activation by small molecules, qHTS assay (AID 1346985); note: nearly all actives have a fitted effect of over 40% in size
Outline: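 DPX-2 cells (HepG2 co-transfected with a PXR response element and a CYP3A4-promoter luciferase construct) were seeded at 2,000 per well, rested 5 hr at 37C, then exposed to DMSO-dissolved compounds for 24 hr. Activation was read as luciferase luminescence.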

[12] = qHTS assay to identify small molecule antagonists of the TGF-beta/Smad signaling pathway - cell viability counter screen (AID 1346824); note: nearly all actives have a fitted effect of over 50% in size
Outline: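 SBE-bla HEK 293T cells, incubated overnight, then compound plus 0.25 ng/mL TGF-beta1 (stock added) for 5 hr at 37 C. Viability was read in the same wells by CellTiter-Glo luminescence after 30 min at room temperature.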

[13] = molecular target: Thyrotropin-releasing hormone receptor (Homo sapiens) (UniProt P34981); assay: qHTS assay to identify small molecule antagonists of the thyrotropin-releasing hormone receptor (TRHR) signaling pathway (AID 1346877; active = well fitted inhibition curve with a large enough effect in the repeat runs, not every such curve was filed as active; note: series mostly up to about 51 µM)
Outline: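 TRHR-expressing HEK293 cells were seeded, cultured 18 h at 37 °C, then loaded with calcium dye for 2 h. Compounds were pre-incubated 5 min at room temperature before 1 nM TRH (final) was added, and kinetic fluorescence was recorded for 3 min.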

[14] = molecular target: Thyrotropin-releasing hormone receptor (Homo sapiens) (UniProt P34981); assay: qHTS assay to identify small molecule agonists of the thyrotropin-releasing hormone receptor (TRHR) signaling pathway (AID 1346891; calls by dose curve; note: series mostly up to about 58 µM)
Outline: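 Readout was intracellular calcium fluorescence in TRHR-Hek293 cells. Cells were incubated 18 h, dye-loaded 2 h at 37 °C, and treated with compound in agonist mode.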

[15] = Human pregnane X receptor (PXR) small molecule agonists, qHTS cell viability counter screen (AID 1346977); note: nearly all actives have a fitted effect of over 50% in size
Outline: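 In each well, the PXR reporter HepG2 line was checked for viability: CellTiter-Fluor reagent added 23hr post-dosing, fluorescence read after 1hr incubation at 37C.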

[16] = molecular target: Nuclear receptor subfamily 1 group I member 2 (Homo sapiens) (UniProt O75469); assay: Human pregnane X receptor (PXR) small molecule agonists, qHTS assay (AID 1346982); note: nearly all actives have a fitted effect of over 35% in size; note: potency is the fitted concentration of half-maximal effect
Outline: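 PXR-Luc HepG2 cells (CYP3A4 promoter-driven luciferase) were seeded in medium with 5% charcoal-stripped FBS, left 5 hr at 37 C, then exposed to compounds in DMSO for 24 hr. Luminescence was read after ONE-Glo addition.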

[17] = molecular target: Nuclear receptor subfamily 1 group I member 2 (Rattus norvegicus) (UniProt Q9R1A7); assay: Rat pregnane X receptor (rPXR) activation by small molecules, qHTS assay (AID 1346983); details: rPXR luciferase reporter cells, One-Glo luminescence, 24 h; max activation: hits give high values; note: nearly all actives have a fitted effect of over 20% in size
Outline: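 Cell-based rPXR activation assay: rPXR cells, 2,000 per well, rested 5hr at 37 C, then exposed to compounds in DMSO for 24 hr at 37 C. Luciferase activity read by One-Glo luminescence after 30 min at room temperature.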

[18] = Caspase-3/7 induction in CHO-K1 cells by small molecules, qHTS cell viability counter screen (AID 1346979); note: nearly all actives have a fitted effect of over 35% in size
Outline: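 Following a 5hr settling period, CHO-K1 cells at 1,500 per well received DMSO-dissolved compounds. Cell viability was quantified 16hr later by CellTiter-Fluor fluorescence, measured after 1hr with reagent at 37C.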

[19] = molecular target: Thyrotropin receptor (Homo sapiens) (UniProt P16473); assay: qHTS assay to identify small molecule antagonists of the thyroid stimulating hormone receptor (TSHR) signaling pathway (AID 1259385; calls by dose curve; note: nearly all actives have a fitted effect of over 20% in size)
Outline: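 TSHR-HEK293 cells (800/well) plated 18 h, then compounds with Ro20-1724 and TSH at 1.5 ng/mL final, 30 min at room temperature. cAMP quantified by HTRF (cAMP-d2/anti-cAMP-cryptate, 1 h); 15 concentrations in triplicate.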

Chain of Nuclear receptor subfamily 1 group I member 2 (Rattus norvegicus) (Q9R1A7 whole entry, looked up): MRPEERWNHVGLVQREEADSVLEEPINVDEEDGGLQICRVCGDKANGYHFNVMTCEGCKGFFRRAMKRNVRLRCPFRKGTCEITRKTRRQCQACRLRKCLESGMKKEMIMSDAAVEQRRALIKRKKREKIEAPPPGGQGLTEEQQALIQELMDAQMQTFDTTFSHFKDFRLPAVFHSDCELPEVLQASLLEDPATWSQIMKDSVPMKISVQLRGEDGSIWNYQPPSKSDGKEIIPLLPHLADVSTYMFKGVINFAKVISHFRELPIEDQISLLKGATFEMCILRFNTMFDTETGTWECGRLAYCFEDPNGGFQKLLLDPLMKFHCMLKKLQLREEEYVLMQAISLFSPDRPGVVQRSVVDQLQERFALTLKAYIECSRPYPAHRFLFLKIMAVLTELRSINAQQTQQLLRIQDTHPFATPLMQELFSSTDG
Chain of Thyrotropin-releasing hormone receptor (Homo sapiens) (P34981 whole entry, looked up): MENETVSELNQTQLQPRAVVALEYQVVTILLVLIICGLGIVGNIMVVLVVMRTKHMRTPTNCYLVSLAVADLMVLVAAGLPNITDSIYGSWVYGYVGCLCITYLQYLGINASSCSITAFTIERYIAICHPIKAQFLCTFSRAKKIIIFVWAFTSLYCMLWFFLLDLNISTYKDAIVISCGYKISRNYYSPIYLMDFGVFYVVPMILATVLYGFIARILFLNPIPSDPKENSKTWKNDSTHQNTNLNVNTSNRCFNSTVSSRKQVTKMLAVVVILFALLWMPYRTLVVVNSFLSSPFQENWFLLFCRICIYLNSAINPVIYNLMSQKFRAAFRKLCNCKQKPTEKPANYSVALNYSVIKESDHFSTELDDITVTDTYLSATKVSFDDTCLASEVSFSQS
Chain of Nuclear receptor subfamily 1 group I member 2 (Homo sapiens) (O75469 whole entry, looked up): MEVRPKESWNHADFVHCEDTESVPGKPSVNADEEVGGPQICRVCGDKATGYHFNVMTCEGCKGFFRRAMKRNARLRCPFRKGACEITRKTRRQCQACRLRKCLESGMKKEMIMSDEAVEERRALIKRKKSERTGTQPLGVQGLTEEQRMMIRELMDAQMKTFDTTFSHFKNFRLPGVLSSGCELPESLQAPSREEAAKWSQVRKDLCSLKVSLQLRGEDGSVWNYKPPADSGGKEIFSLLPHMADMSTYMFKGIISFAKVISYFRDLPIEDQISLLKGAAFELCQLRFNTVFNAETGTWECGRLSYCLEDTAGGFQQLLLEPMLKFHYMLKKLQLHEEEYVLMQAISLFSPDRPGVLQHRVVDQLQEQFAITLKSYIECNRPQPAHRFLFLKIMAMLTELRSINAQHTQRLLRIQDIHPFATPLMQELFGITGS
Chain of Progesterone receptor (Homo sapiens) (P06401 whole entry, looked up): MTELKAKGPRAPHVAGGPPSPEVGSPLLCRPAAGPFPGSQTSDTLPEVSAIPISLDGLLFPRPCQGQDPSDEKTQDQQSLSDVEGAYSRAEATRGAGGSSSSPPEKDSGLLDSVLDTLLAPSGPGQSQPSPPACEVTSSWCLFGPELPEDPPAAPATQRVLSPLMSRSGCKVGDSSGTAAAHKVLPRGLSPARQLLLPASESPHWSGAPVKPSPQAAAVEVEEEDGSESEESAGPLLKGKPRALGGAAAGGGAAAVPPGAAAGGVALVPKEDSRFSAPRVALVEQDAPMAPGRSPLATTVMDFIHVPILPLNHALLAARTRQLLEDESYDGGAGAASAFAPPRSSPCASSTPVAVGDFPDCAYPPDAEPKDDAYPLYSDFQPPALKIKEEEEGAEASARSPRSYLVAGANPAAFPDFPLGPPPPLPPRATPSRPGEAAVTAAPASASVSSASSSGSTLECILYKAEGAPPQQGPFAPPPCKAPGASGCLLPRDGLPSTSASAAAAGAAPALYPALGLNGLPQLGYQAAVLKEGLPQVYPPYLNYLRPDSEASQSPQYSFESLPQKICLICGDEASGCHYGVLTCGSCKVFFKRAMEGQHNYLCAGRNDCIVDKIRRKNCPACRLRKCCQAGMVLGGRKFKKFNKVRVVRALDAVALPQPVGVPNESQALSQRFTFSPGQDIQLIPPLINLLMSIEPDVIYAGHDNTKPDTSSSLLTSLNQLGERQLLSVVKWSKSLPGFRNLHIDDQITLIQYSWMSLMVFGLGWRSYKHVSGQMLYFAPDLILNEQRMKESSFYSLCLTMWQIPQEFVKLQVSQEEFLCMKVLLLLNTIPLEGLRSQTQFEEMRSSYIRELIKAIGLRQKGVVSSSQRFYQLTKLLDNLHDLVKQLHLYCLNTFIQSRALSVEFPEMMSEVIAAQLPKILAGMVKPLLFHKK
Chain of Thyrotropin receptor (Homo sapiens) (P16473 whole entry, looked up): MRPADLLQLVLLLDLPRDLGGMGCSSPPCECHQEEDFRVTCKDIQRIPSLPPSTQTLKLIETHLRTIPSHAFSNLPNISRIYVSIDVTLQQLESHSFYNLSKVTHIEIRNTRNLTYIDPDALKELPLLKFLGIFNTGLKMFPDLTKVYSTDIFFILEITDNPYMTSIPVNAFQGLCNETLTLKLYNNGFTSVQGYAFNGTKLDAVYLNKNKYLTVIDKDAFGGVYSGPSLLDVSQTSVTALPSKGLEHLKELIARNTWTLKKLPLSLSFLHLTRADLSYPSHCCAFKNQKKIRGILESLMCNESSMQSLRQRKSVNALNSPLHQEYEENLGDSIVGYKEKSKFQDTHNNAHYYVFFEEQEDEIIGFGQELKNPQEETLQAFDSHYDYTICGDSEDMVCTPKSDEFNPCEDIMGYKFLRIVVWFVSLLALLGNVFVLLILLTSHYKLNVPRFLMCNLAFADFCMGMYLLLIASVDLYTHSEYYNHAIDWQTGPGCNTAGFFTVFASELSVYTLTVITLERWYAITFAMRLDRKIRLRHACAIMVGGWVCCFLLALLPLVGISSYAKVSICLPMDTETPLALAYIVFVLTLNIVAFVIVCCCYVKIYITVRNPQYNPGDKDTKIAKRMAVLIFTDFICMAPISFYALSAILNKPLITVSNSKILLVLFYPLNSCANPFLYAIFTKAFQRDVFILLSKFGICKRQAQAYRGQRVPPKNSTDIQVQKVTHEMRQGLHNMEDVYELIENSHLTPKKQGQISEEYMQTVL

SMILES	Potency [1]	Potency [2]	Potency [3]	Potency [4]	Potency [5]	Potency [6]	Potency [7]	Potency [8]	Potency [9]	Potency [10]	Potency [11]	Potency [12]	outcome [13]	Potency [14]	Potency [15]	Potency [16]	max activation [17] [%]	Potency [18]	Potency [19]
C[C@@H](CN(C)C)CN1c2ccccc2Sc2ccccc21	inactive	inactive	26.6 µM (active)	18.8 µM (active)	10.6 µM (active)	inactive	inactive	inactive	inactive	inactive	inactive	–	–	–	–	–	–	–	–
O=C(/C=C/c1ccc(O)c(O)c1)O[C@@H]1C[C@@](OC(=O)/C=C/c2ccc(O)c(O)c2)(C(=O)O)C[C@@H](O)[C@@H]1O	inactive	inactive	inactive	inactive	–	inactive	inactive	inactive	inactive	inactive	inactive	inactive	inactive	inactive	inactive	inactive	-5.53	–	–
C=C1CCC2CC1C2(C)C (stereo unspecified)	inactive	inactive	inactive	inactive	inactive	inactive	inactive	inactive	inactive	inactive	–	inactive	inactive	inactive	inactive	inactive	–	inactive	–
C=CCc1ccccc1OCC(O)CNC(C)C (stereo unspecified)	inactive	inactive	inactive	inactive	–	inactive	inactive	–	inactive	inactive	–	–	inactive	inactive	inactive	–	–	inactive	–
CCC(OCCCOC)OC(C)=O (stereo unspecified)	inactive	inactive	inactive	inactive	–	inactive	inactive	inactive	inactive	inactive	–	inactive	inactive	inactive	–	–	–	–	–
Nc1ncnc2c1ncn2[C@H]1CC[C@@H](CO)O1	inactive	inactive	inactive	inactive	inactive	inactive	inactive	inactive	inactive	inactive	inactive	inactive	inactive	inactive	inactive	–	1.66	–	–
FC(F)(F)c1ccccc1Cl	inactive	inactive	inactive	inactive	inactive	inactive	inactive	inactive	inactive	inactive	–	inactive	inactive	inactive	inactive	inactive	–	inactive	–
Oc1cccc(O)c1O	–	inactive	–	inactive	–	inactive	inactive	–	inactive	–	inactive	inactive	inactive	inactive	–	60.6 µM (active)	-5.99	–	inactive
